Among all 4,100 compounds or so, about 1,600 (39%) were called active. Another 25% or so got no clear call; they are omitted. The list shows a part of the results. Unmarked numbers belong to inactive results. Calls follow the shape of the dose curve; as a rule, active = well fitted inhibition curve with a large enough effect; inconclusive = small, poorly fitted or top-dose-only effect; inactive = no such curve, though single readings can be large or run the other way.
% is scaled to controls: 0 for no effect and ±100 for the full control effect; potency is read from the fitted curve at half-maximal effect.

This test in a line: qHTS Validation assay for Inhibitors of Plasmodium falciparum Dd2 growth in vitro. Also: nearly all actives have a fitted effect of over 70% in size. Particulars: P. falciparum Dd2 in RBCs, SYBR Green growth, 72 h; series mostly up to 28.7 µM; activity change, negative = inhibition: at the top concentration. The method in brief:
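P. falciparum Dd2-infected red blood cells (2.5% hematocrit, 0.3% parasitemia) grown 72 h at 37 °C under 5% O2 with compounds in a titration, 29 uM to 0.5 nM final. Growth read as SYBR Green-1 fluorescence after ~16 h lysis; artesunate 300 nM as positive control.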
Background: Quantitative high-throughput screening tests each substance at several concentrations.
As to `CN1C(=O)CC(C(=O)O)C12CCN(Cc1cccc(C(=O)O)n1)CC2` (stereo unspecified), the “activity change, negative = inhibition” value was 37.6%.
For the molecule `COc1ccc(C(=O)N[C@@H]2CCC[C@@H]2C(=O)N2CCN(C(=O)c3ccco3)CC2)cn1`, the “activity change, negative = inhibition” value is 10.4%.
On the same count and under the same terms, under `COc1ncc(-c2cc3c(nc2OC)nc(CC2CC2)n3C)cn1` stands -9.43% [at 43.1 µM].
Take `COc1ccccc1CNC[C@H]1O[C@H](Cc2cc(CN(C)Cc3ccccc3)on2)CC[C@@H]1O`: the Potency was 2.99 µM (active).
The same measure, in the same setting: under `CC(=O)Nc1ccc(NC2=Nc3ccccc3N3C2=Nc2c(c(C)nn2-c2ccccc2)C3c2ccccc2)cc1` (stereo unspecified) stands 6.68 µM (active); under `Cc1noc(-c2cccs2)c1C(=O)NC(C)c1cccc2ccccc12` (stereo unspecified), 0.668 µM (active).
Take `Cn1cnc2ccc(-c3cccc(O)c3)nc2c1=O`: the Potency was 6.11 µM (active).
As to `Cc1cc(Nc2ccc3ccccc3c2)n2ncnc2n1`, the Potency was 0.596 µM (active).
Consider `CN(CCNC(=O)c1cc2c(-c3ccccc3F)nn(C)c2s1)C1CCCCC1`, for which the Potency was 5.96 µM (active).
Still for that read-out and setting: under `COc1cc(C(=O)OCC(=O)N2CCCCC2C)cc(NC(=O)c2cccs2)c1OC` (stereo unspecified) stands 0.473 µM (active).
The same measure, in the same setting: under `Cc1ccc(/C=N/Nc2cc(C)nc(NCc3ccccc3)n2)cc1` stands 5.31 µM (active); under `COc1ccc(Nc2cc(C)c3cc(NC(=O)c4cc(OC)cc(OC)c4)ccc3n2)cc1`, 0.75 µM (active).
In the case of `COc1ccc(C(=O)N2CCC(Cc3nc(-c4ccccc4)n[nH]3)CC2)cc1OC`, the “activity change, negative = inhibition” value is -19%.
The same measure, in the same setting: under `N#Cc1ccc(CN2C[C@@H]3C(=O)N(CCN4CCc5ccccc5C4)C(=O)[C@@H]3C2)cc1` stands -14.5%.
As for `CCOC(=O)c1ccc(NC2=CC(c3ccc(F)cc3)N(c3ccc(C(=O)OCC)cc3)C2=O)cc1` (stereo unspecified), the Potency is 8.41 µM (active).
The same measure, in the same setting: under `COc1ccccc1NCc1cc(=O)oc2c(C)c(O)ccc12` stands 5.96 µM (active); under `COc1ccc(-c2nc(Cn3c(SCc4ccccc4F)nc4ccncc43)c(C)o2)cc1OC`, 8.41 µM (active).
With `COc1cc2c(cc1OC)C(COc1ccc3c(C)cc(=O)oc3c1)N(C(=O)c1ccccc1C)CC2` (stereo unspecified), the Potency was 15 µM (active).
Still for that read-out and setting: under `CCn1cc(CN2CCCC23CCN(c2cc(C)nc4ccccc24)CC3)c(C)n1` stands 4.22 µM (active).
For `COc1ccc(N2CCN(C(=O)CSc3nc(-c4ccc(C(C)C)cc4)no3)CC2)cc1`, the Potency was 0.531 µM (active).
For `Cc1ccc([S+](=O)([O-])N2CCC3(CCN(Cc4cccs4)c4ccccc4O3)CC2)cc1`, the Potency was 18.8 µM (active).
Turning to `CN(C)c1ccc(NC(=O)Oc2ccccc2)cc1`, the “activity change, negative = inhibition” value is 11.4%.
For the molecule `COc1ccc(C2=[N+](C)CCn3cccc32)c(OC)c1`, the Potency is 10.6 µM (active).
On to `O[C@H]1[C@H](NCC2CCCCC2)[C@H]2CO[C@H](O2)[C@@H]1N1CCC(Cc2ccccc2)CC1`, for which the Potency is 1.37 µM (active).
On the same count and under the same terms, under `Cc1nn2c(c1-c1ccccc1[S+](C)(=O)[O-])N(CCC(C)C)CCC2` stands 9.68 µM (active).
For the molecule `O=c1[nH]c(C2CCN(S(=O)(=O)/C=C/c3ccccc3)CC2)nc2c1nnn2Cc1ccc(F)cc1`, the Potency was 13.3 µM (active).
As for `COc1cc2nc(Nc3ccc(C)c(C)c3)nc(N)c2cc1OC`, the Potency was 0.75 µM (active).
Regarding `COc1ccccc1N1CCN(C(=O)c2ccc3c(=O)n(Cc4ccc5c(c4)OCO5)c(=O)[nH]c3c2)CC1`, the Potency is 2.99 µM (active).
Consider `CCOc1cc(C(=O)N2CCC(CC3CC(c4ccc(Cl)cc4)=NO3)(C(=O)NCC3CCCCC3)CC2)cc(OCC)c1OCC` (stereo unspecified), for which the Potency is 0.842 µM (active).
As to `C[C@]1(CO)[C@H]2Cc3sc(NC(=O)C4CCCCC4)nc3[C@@H](CC(=O)NCc3cccnc3)[C@]2(C)CC[C@H]1O`, the “activity change, negative = inhibition” value was -11.7%.
As for `Cc1cccc(CC(=O)N2CCC3(CC2)CC(O)CCO3)c1` (stereo unspecified), the “activity change, negative = inhibition” value was 22.4%.
As for `CCOC(=O)c1c(S(=O)(=O)N2CCC(C(=O)Nc3ccc(F)cc3F)CC2)c(C)n(C)c1C`, the “activity change, negative = inhibition” value was 48.1%.
Same read-out and setting: under `Cc1ccc(NC(=O)c2cc(-c3ccc[nH]3)n[nH]2)cc1C` stands -25.4%.
Same read-out and setting: under `CNC(=O)c1[nH]nc2c1CCc1cc(OC)ccc1-2` stands -19.9%.
On the same count and under the same terms, under `COc1ccccc1CNC(=O)c1cc2c(s1)CCN(C(=O)c1ccc(C)cc1)C2` stands -15.5%.
In the case of `O=C1CCC2(CCCO2)CCN1Cc1ccccc1` (stereo unspecified), the “activity change, negative = inhibition” value is 44%.
For the molecule `O=C(c1ccco1)N1CCCN(c2cc(-c3ccc(Br)cc3)[nH]n2)CC1`, the “activity change, negative = inhibition” value is 6.44%.
As for `Cc1ccc(Oc2c(C(F)(F)F)oc3c(CN4CCC(C)CC4)c(O)ccc3c2=O)cc1`, the Potency is 1.68 µM (active).
`CCOc1ccccc1CN1CCC2(CCN(CCC(C)C)CC2)Oc2ccccc21`: the Potency was 3.35 µM (active).
As to `O[C@H]1[C@H](NCc2ccc(-c3ccccc3)cc2)[C@H]2CO[C@H](O2)[C@@H]1Oc1ccccc1`, the “activity change, negative = inhibition” value was -7.84% [at 43.1 µM].
Consider `CC(=O)N1CCN([C@H]2[C@@H]3OC[C@@H](O3)[C@@H](NC(=O)Nc3ccccc3)[C@@H]2O)CC1`, for which the “activity change, negative = inhibition” value was 7.1% [at 43.1 µM].
Turning to `COc1ccc(-c2cc(N3CCN(C(=O)c4c[nH]c5ccccc45)CC3)n[nH]2)cc1`, the Potency was 15 µM (active).
As for `Cc1cccc(N2CCN(c3nc4ccccc4c4nnc(C)n34)CC2)c1C`, the Potency was 5.31 µM (active).
As to `Cc1ccc(C(=O)N2CCCC(n3cc(-c4nc(-c5ccccc5)no4)nn3)C2)cc1` (stereo unspecified), the “activity change, negative = inhibition” value was 0.926%.
With `CC1CCCN(Cc2c(O)ccc3c4c(c(=O)oc23)CCCC4)C1` (stereo unspecified), the Potency is 6.68 µM (active).
Turning to `COc1cc(OC)c(NC(=O)Cn2c(C)cc3nc4n(c(=O)c32)CCCCC4)cc1Cl`, the “activity change, negative = inhibition” value is -29.8%.
In the case of `Cc1cc(N2CCN(C)CC2)nc2ccc(NC(=O)Nc3cccc(Cl)c3)cc12`, the Potency is 4.22 µM (active).
Still for that read-out and setting: under `O[C@@H]1CC(CNCc2cccc(Cl)c2)(COc2ccccc2)C[C@@H]1O` (stereo partly specified) stands 3.85 µM (active).
For `CN(CC(=O)Nc1cccc(F)c1)C(=O)c1ccc(-c2cccc(C(F)(F)F)c2)o1`, the Potency was 0.668 µM (active).
With `COc1ccccc1Cc1nc2ccccc2nc1SCC(=O)NCc1ccccc1Cl`, the Potency was 2.11 µM (active).
On the same count and under the same terms, under `Cc1nn(-c2ccc(C(C)(C)C)cc2)c(C)c1[C@@H]1C=C[C@@H](NC(=O)c2ccco2)C1` stands 12.2 µM (active).
For `CCn1ncc(Br)c1C(=O)Nc1sc2c(c1C(N)=O)CCC2`, the “activity change, negative = inhibition” value was 23.8%.
Same read-out and setting: under `O=c1cc(-c2ccncc2)oc2c(-c3cccc(CO)c3)nccc12` stands -23% [at 43.1 µM].
`Cc1cccc(N(C)S(=O)(=O)c2nnc(NC(=O)C(C)Oc3ccccc3)s2)c1` (stereo unspecified): the “activity change, negative = inhibition” value was -12.3%.
Turning to `Cc1ccc(C(=O)Nc2sc3c(c2C(=O)O)CCCCC3)o1`, the “activity change, negative = inhibition” value is 3.56%.
Consider `Cc1ccc(C)c(-c2cc3c(=O)n(CCNC(=O)c4cccc(N(C)C)c4)ccn3n2)c1`, for which the “activity change, negative = inhibition” value was 0.608%.
Still for that read-out and setting: under `COc1cc2c(cc1OC)CN(C(=O)c1ccco1)CC2` stands 46.3%.
With `CCOC(=O)COn1c(-n2nc(C)cc2C)nc2ccccc2c1=O`, the Potency is 9.44 µM (active).
On the same count and under the same terms, under `CCCC(O)c1nc2ccccc2n1CCCCOc1ccc(OC)cc1` (stereo unspecified) stands 15 µM (active); under `CCOC(=O)c1[nH]c(C)c(CCC(=O)N2CCN(c3cc(C)ccc3C)CC2)c1C`, 1.33 µM (active).
As for `O=C(c1ccccc1F)N1CCC2(CC1)COc1ccccc1CN2`, the Potency is 4.33 µM (active).
On to `CCn1c(N2CCC(C)CC2)nc2c1c(=O)n(C)c(=O)n2C`, for which the Potency was 5.96 µM (active).
For the molecule `O=c1cc(-c2ccncc2)oc2c(-c3ccccc3O)nccc12`, the “activity change, negative = inhibition” value was -21.3% [at 43.1 µM].
Same read-out and setting: under `CSCc1noc(Cc2c(C)nn(-c3ccccc3)c2C)n1` stands 35%.
With `O=C(c1cc(F)ccc1F)N1CC(c2nnc(-c3ccncc3)o2)C2(CCOCC2)C1` (stereo unspecified), the “activity change, negative = inhibition” value was 59.8%.
The same measure, in the same setting: under `Cn1c(=O)c2nc(SCC(=O)Nc3ccc(Cl)c(Cl)c3)n(C)c2n(C)c1=O` stands 26.8%; under `N#Cc1cccc(S(=O)(=O)N2CC(C(=O)NC3CCCCC3)C3(CCOCC3)C2)c1` (stereo unspecified), 11.3%.
The same measure, in the same setting: under `CC(C)NC(=O)CSc1nnc(CNC(=O)OC(C)(C)C)n1C` stands 26.5%; under `COC(=O)c1c(C(=O)OC)c(-c2ccc(C)cc2)n2c1CS(=O)(=O)C2`, -1.51%; under `Cc1ccc(-c2csc3nc[nH]c(=O)c23)c(C)c1`, 48.1%.
Turning to `CCOc1cc(C2c3c(-c4ccccc4O)n[nH]c3C(=O)N2Cc2cccnc2)ccc1O` (stereo unspecified), the “activity change, negative = inhibition” value is 0.886%.
On to `COc1ccc(N=C2NC(=O)/C(=C\c3ccco3)S2)cc1`, for which the “activity change, negative = inhibition” value is 18.9%.
With `CCCOc1cccc(C(=O)Nc2ccc(-c3cc4ccccc4oc3=O)c(C)c2)c1`, the “activity change, negative = inhibition” value is -6.71%.
For `CNC(=O)[C@@H]1CN(Cc2cc(C(F)(F)F)ccc2Cl)C[C@H]1CO`, the “activity change, negative = inhibition” value is 11.3%.
`O=C(Nc1cccc(C(F)(F)F)c1)C1CCN(S(=O)(=O)c2cccc3nsnc23)CC1`: the “activity change, negative = inhibition” value is 5.55%.
`CCOc1ccccc1CN1CCC2(CCN(C(=O)OC)CC2)Oc2ccccc21`: the “activity change, negative = inhibition” value was 9.84%.
As to `CC(=O)Nc1ccc(CN2CCn3c(nn(-c4ccc(Cl)cc4)c3=O)C2)cc1`, the “activity change, negative = inhibition” value was 14.2%.
With `CC(=O)Nc1cccc(-c2ncc3c(n2)OCCN(Cc2ccccc2)C3=O)c1`, the “activity change, negative = inhibition” value is -29.5% [at 43.1 µM].
With `Cc1cc(NC2C3CC4CC(C3)CC2C4)n2nnnc2n1` (stereo unspecified), the “activity change, negative = inhibition” value was -20.8%.
With `COc1ccc(-n2nc(C3CCCN(C(=O)Nc4ccccc4)C3)[nH]c2=O)cc1` (stereo unspecified), the “activity change, negative = inhibition” value is 0%.
On the same count and under the same terms, under `CC1=C[C@@H](CNS(C)(=O)=O)[C@H](C(C)C)C[C@H]1Cc1nnc(-c2ccccc2F)o1` stands 18.4% [at 43.1 µM].
On the same count and under the same terms, under `O=C(Nc1ccc(Cl)cc1)N1CCn2c(nn(-c3ccc([N+](=O)[O-])cc3)c2=O)C1` stands 26.1%.
For `COc1ccc(NC(=O)N2CCCC(Cn3cnc4cccnc43)C2)cc1Cl` (stereo unspecified), the “activity change, negative = inhibition” value is 25.8%.
Same read-out and setting: under `CC(=O)c1cccc(NS(=O)(=O)c2cc(-c3cnc(C4CC4)o3)ccc2C)c1` stands 8.42%; under `CCc1ccc(NC(=O)C2CCN(C(=O)c3nnn4cc(C)[nH]c(=O)c34)CC2)cc1`, 30.5%.
Same read-out and setting: under `Cc1ccccc1NC(=O)Cn1c(=O)n(-c2ccccc2)c(=O)c2c1cc(C)n2C` stands 1.47%.
Turning to `O=c1cc(CSc2ccc(Cl)cc2)nc(-c2ccccn2)[nH]1`, the Potency is 5.96 µM (active).
Take `COc1ccc2[nH]c(C)c(CCN(Cc3cccs3)C(=S)Nc3ccc(F)cc3)c2c1`: the Potency is 4.22 µM (active).
Same read-out and setting: under `COc1ccc(S(=O)(=O)N2CCCCCC2)cc1NC(=O)c1c2c(nc3ccccc13)CCN(Cc1ccccc1)C2` stands 4.73 µM (active).
On the same count and under the same terms, under `O=C1CC(c2ccccc2)N(Cc2ccncc2)CCCN(C(=O)Nc2ccccc2F)CCN1` (stereo unspecified) stands 1.68 µM (active).
Turning to `CC1=C(C(=O)Nc2ccc(C)cc2C)C(c2ccc(Br)cc2)n2ncc(C(=O)Nc3cccc(C)c3)c2N1` (stereo unspecified), the Potency was 3.35 µM (active).
On the same count and under the same terms, under `c1ccc(-c2nc(-c3ccncc3)no2)c(OC2CCN(C3CCCC3)C2)c1` (stereo unspecified) stands 15 µM (active); under `Cc1cc(C)c(CN2C(=O)c3ccccc3S(=O)(=O)c3ccc(C(=O)OCC4CCCO4)cc32)c(C)c1` (stereo unspecified), 6.68 µM (active).
For `O=C(c1ccc(-c2ncc3cnc(-c4ccccc4)cn23)cc1)N1CCc2cccnc21`, the Potency was 17.2 µM (active).
The same measure, in the same setting: under `O=C(Nc1ccc(Cl)cc1)Nc1ccc2c(c1)N1CCN=C1S2` stands 5.31 µM (active); under `CCCCCCCc1c(C)nc(N2CCOCC2)[nH]c1=O`, 5.31 µM (active).

The values are drawn from PubChem BioAssay AID1347416 (National Center for Advancing Translational Sciences (NCATS), 2020).
